16 compounds from PubChem BioAssay can be followed below.

Calls of active or inactive are those of the source. Unless noted, no stated cut-off is given here; in the data, active means nuclear beta-catenin stimulation mostly above about 4.2% (no sharp cut-off); inactive means mostly below about 10%.

A short description of experiment [1]: Wnt pathway potentiators raising nuclear beta-catenin – imaging, WNT3A-conditioned medium, mouse C2C12, NPC library, primary screen (AID 1117326). Further: reference of the scale not given here. The note with it: stronger effect = higher value.
Experiment [2] in a line: stimulators of insulin release from INS-1E, primary screen, cell-based, 5 mM glucose, NPC library (AID 1117329;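 active means compound raises insulin release from rat beta cells at 5 mM glucose, no numeric limit stated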; further: reference of the scale not given here). To be noted: rat INS-1E insulin secretion, at 10 µM, stronger effect = higher value.
Experiment [3] is described as follows: growth inhibition of GSK3B-pretreated HCT116 cells – cell-based, CellTiter-Glo, 0.2 to 20 µM (AID 1117336;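 active means compounds lowering colon cancer cell viability after pretreatment blocking the GSK3B kinase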). The note with it: HCT116 viability after GSK3B inhibitor, at 20 µM, stronger effect = higher value.
Experiment [4] is described as follows: inhibition of endothelial tube formation, primary screen, imaging, VEGF stimulated, CD31 staining, tube area, NPC library (AID 1117340;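 active means compound that reduces growth-factor-driven endothelial tube area in a mixed cell culture, no cutoff stated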). The note with it: VEGF-stimulated ADSC/ECFC co-culture, at 10 µM, stronger effect = higher value.
The nature of experiment [5]: GLP1 release stimulators, primary, NCI-H716, NPC library (AID 1117341;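 active means compound raises GLP1 secretion from the human gut endocrine cells, with no numeric limit stated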; further: reference of the scale not given here). To be noted: NCI-H716 cells, at 10 µM, stronger effect = higher value.
The nature of experiment [6]: HCT116 colon cancer cell growth inhibition, primary screen, CellTiter-Glo luminescence, NPC library (AID 1117342;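 active means compounds that lower survival of HCT116 colon cancer cells in the luminescence readout, no numeric limit stated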). The note with it: at 20 µM (top of the series).
The nature of experiment [7]: reduced SW480 viability measured with CellTiter-Glo, NPC library, primary (AID 1117343;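 active means compounds that lower viability of the colon cancer cells in the luminescence readout, with no numeric limit stated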). The note with it: CellTiter-Glo luminescence; at 20 µM (top of the series).
Experiment [8] in a line: NPC library primary testing for decreased DLD-1 cell viability via CellTiter-Glo (AID 1117346;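 active means compounds that lower survival of DLD-1 colon cancer cells in the luminescence readout, no cutoff given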). The note with it: DLD-1 viability, CellTiter-Glo luminescence; at 20 µM (top of the series).

Take `Oc1ccc(C(O)CNCCCCCCNCC(O)c2ccc(O)c(O)c2)cc1O` (centres undefined): the nuclear beta-catenin stimulation is -0.7% (inactive) in experiment [1] (at 10 µM) and -2.3% in experiment [1] (stimulation, at 2 µM). Moreover, the insulin secretion stimulation in experiment [2] was 1.65% (inactive). Further, the viability decrease in experiment [3] was 76.1% (active). For the same compound, the tube area decrease in experiment [4] is -0.1% (inactive). Besides, the GLP1 secretion stimulation in experiment [5] is 4.5% (inactive). In experiment [6], the inhibition of viability was 43% (inactive). Further, the figures for the viability decrease (inhibition) in experiment [7] and in experiment [8] were 42.9% (inactive) and 40.4% (inactive), respectively.

Turning to `CCOc1ccc(C(=O)OCCN(CC)CC)cc1`, the nuclear beta-catenin stimulation is -1% (inactive) in experiment [1] (at 10 µM) and -1.4% in experiment [1] (stimulation, at 2 µM). In addition, in experiment [2], the insulin secretion stimulation is -0.6% (inactive). Besides, the viability decrease in experiment [3] was 6.1% (inactive). Also, the tube area decrease in experiment [4] is -2.2% (inactive). Further, the GLP1 secretion stimulation in experiment [5] is 1.9% (inactive). For the same compound, the inhibition of viability in experiment [6] was 43.8% (inactive). Moreover, the viability decrease (inhibition) in experiment [7] is 20.4% (inactive); in experiment [8], 8.4% (inactive).

For `O=C(O)C1CSC(C(=O)O)N1` (centres undefined), the nuclear beta-catenin stimulation in experiment [1] (at 10 µM) was 0.7% (inactive); in experiment [1] (stimulation, at 2 µM) it was 1.2%. For the same compound, in experiment [2], the insulin secretion stimulation is -0.4% (inactive). Further, the viability decrease in experiment [3] is -6.8% (inactive). For the same compound, the tube area decrease in experiment [4] is -2.5% (inactive). Also, the GLP1 secretion stimulation in experiment [5] is -3.3% (inactive). Besides, the inhibition of viability in experiment [6] was 2.5% (inactive). Moreover, the viability decrease (inhibition) in experiment [7] was 4% (inactive); in experiment [8], -8.7% (inactive).

In the case of `CCCCCCCCC=CCCCCCCCC(=O)NCCOC(=O)CC(C(=O)O)S(=O)(=O)O` (centres undefined), the nuclear beta-catenin stimulation was 0.3% (inactive) in experiment [1] (at 10 µM) and -0.7% in experiment [1] (stimulation, at 2 µM). For the same compound, the insulin secretion stimulation in experiment [2] was 0.8% (inactive). Besides, in experiment [3], the viability decrease was 36.1% (active). For the same compound, in experiment [4], the tube area decrease is 22.7% (inactive). For the same compound, the GLP1 secretion stimulation in experiment [5] was -1% (inactive). In addition, the inhibition of viability in experiment [6] was 17.1% (inactive). The viability decrease (inhibition) in experiment [7] was 63.4% (active); in experiment [8], 81.6% (active).

On to `CCOC(=O)C(=O)c1csc(NC=O)n1`, for which the nuclear beta-catenin stimulation is -0.7% (inactive) in experiment [1] (at 10 µM) and -0.8% in experiment [1] (stimulation, at 2 µM). Besides, in experiment [2], the insulin secretion stimulation was 2.4% (inactive). In experiment [3], the viability decrease was -15.5% (inactive). Further, the tube area decrease in experiment [4] is -9.4% (inactive). For the same compound, the GLP1 secretion stimulation in experiment [5] is -2% (inactive). In experiment [6], the inhibition of viability was 1.1% (inactive). In addition, the viability decrease (inhibition) in experiment [7] was -10.2% (inactive); in experiment [8] it was 7.8% (inactive).

As to `Cc1nc([N+](=O)[O-])cn1-c1ccc([N+](=O)[O-])cc1`, the nuclear beta-catenin stimulation in experiment [1] (at 10 µM) was -0.1% (inactive); in experiment [1] (stimulation, at 2 µM), -2.2%. For the same compound, the insulin secretion stimulation in experiment [2] was 2% (inactive). Moreover, in experiment [3], the viability decrease was -6.7% (inactive). For the same compound, the tube area decrease in experiment [4] is 3.8% (inactive). In addition, in experiment [5], the GLP1 secretion stimulation is 3.6% (inactive). Moreover, the inhibition of viability in experiment [6] is 18.2% (inactive). Moreover, the viability decrease (inhibition) in experiment [7] is 10.4% (inactive); in experiment [8] it was -13.5% (inactive).

Turning to `NS(=O)(=O)c1cc2c(cc1Cl)CN(C1CCCCC1)C2=O`, the nuclear beta-catenin stimulation is -0.9% (inactive) in experiment [1] (at 10 µM) and -0.3% in experiment [1] (stimulation, at 2 µM). For the same compound, the insulin secretion stimulation in experiment [2] is -0.2% (inactive). For the same compound, in experiment [3], the viability decrease was -0.4% (inactive). Besides, the tube area decrease in experiment [4] is -3.4% (inactive). Further, in experiment [5], the GLP1 secretion stimulation is 1.4% (inactive). In addition, the inhibition of viability in experiment [6] was -2.17% (inactive). Also, the viability decrease (inhibition) was -0.2% (inactive) in experiment [7] and -3.8% (inactive) in experiment [8].

Turning to `NS(=O)(=O)c1ccc(Cl)c(S(N)(=O)=O)c1`, the nuclear beta-catenin stimulation in experiment [1] (at 10 µM) is -2.3% (inactive); in experiment [1] (stimulation, at 2 µM), -1%. The insulin secretion stimulation in experiment [2] was -1.3% (inactive). For the same compound, the viability decrease in experiment [3] was -4.9% (inactive). In addition, in experiment [4], the tube area decrease is 12.2% (inactive). Also, the GLP1 secretion stimulation in experiment [5] is -0.9% (inactive). Also, the inhibition of viability in experiment [6] was -6% (inactive). Besides, the viability decrease (inhibition) is -5.6% (inactive) in experiment [7] and -7.1% (inactive) in experiment [8].

Regarding `CO/N=C(\C(=O)O)c1csc(NC(=O)CCl)n1`, the nuclear beta-catenin stimulation in experiment [1] (at 10 µM) is 0.7% (inactive); in experiment [1] (stimulation, at 2 µM), 2.9%. Moreover, in experiment [2], the insulin secretion stimulation was 1.4% (inactive). The viability decrease in experiment [3] is 16.2% (inactive). For the same compound, the tube area decrease in experiment [4] is -12.1% (inactive). Further, the GLP1 secretion stimulation in experiment [5] is 1.7% (inactive). Moreover, the inhibition of viability in experiment [6] is -2% (inactive). Also, the viability decrease (inhibition) in experiment [7] was -1.7% (inactive); in experiment [8], -2.1% (inactive).

Turning to `COc1ccc(C(=O)N2CCN(CC(=O)N3CCOCC3)CC2)cc1`, the nuclear beta-catenin stimulation was 0.8% (inactive) in experiment [1] (at 10 µM) and 5.2% in experiment [1] (stimulation, at 2 µM). In addition, the insulin secretion stimulation in experiment [2] was 3.1% (inactive). The viability decrease in experiment [3] is 6.4% (inactive). Also, in experiment [4], the tube area decrease is 2.1% (inactive). In addition, the GLP1 secretion stimulation in experiment [5] was 0.6% (inactive). In addition, in experiment [6], the inhibition of viability is 4.3% (inactive). Further, the viability decrease (inhibition) in experiment [7] is -11.3% (inactive); in experiment [8], 3.3% (inactive).

For `CCOC(=O)Oc1ccc(CCNC(=O)[C@H](CCSC)NC(C)=O)cc1OC(=O)OCC`, the nuclear beta-catenin stimulation is -0.7% (inactive) in experiment [1] (at 10 µM) and 1.3% in experiment [1] (stimulation, at 2 µM). For the same compound, the insulin secretion stimulation in experiment [2] is -1.6% (inactive). The viability decrease in experiment [3] was 41% (inactive). Moreover, the tube area decrease in experiment [4] is 1.3% (inactive). In addition, in experiment [5], the GLP1 secretion stimulation is -1.1% (inactive). Further, the inhibition of viability in experiment [6] is 2.33% (inactive). Besides, the viability decrease (inhibition) is 14.7% (inactive) in experiment [7] and 18.4% (inactive) in experiment [8].

For the compound `CC(=O)OC[C@H]1O[C@@H](n2ncc(=O)[nH]c2=O)[C@H](OC(C)=O)[C@@H]1OC(C)=O`, the nuclear beta-catenin stimulation in experiment [1] (at 10 µM) was 14% (inactive); in experiment [1] (stimulation, at 2 µM), 2.3%. Moreover, in experiment [2], the insulin secretion stimulation was 1.7% (inactive). For the same compound, in experiment [3], the viability decrease was 47.3% (active). Further, in experiment [4], the tube area decrease is 47.8% (active). In addition, the GLP1 secretion stimulation in experiment [5] is -0.6% (inactive). In addition, the inhibition of viability in experiment [6] was 16.2% (inactive). The viability decrease (inhibition) was 26% (inactive) in experiment [7] and -5.9% (inactive) in experiment [8].

In the case of `O=C1[C@@H]2[C@H]3CC[C@H](C3)[C@@H]2C(=O)N1CCCCN1CCN(c2ncccn2)CC1`, the nuclear beta-catenin stimulation in experiment [1] (at 10 µM) was 10% (inactive); in experiment [1] (stimulation, at 2 µM), 34.2%. The insulin secretion stimulation in experiment [2] is 3.2% (inactive). Moreover, the viability decrease in experiment [3] was -0.8% (inactive). For the same compound, the tube area decrease in experiment [4] was 0.8% (inactive). The GLP1 secretion stimulation in experiment [5] was 1.5% (inactive). Also, in experiment [6], the inhibition of viability was 45.5% (inactive). For the same compound, the viability decrease (inhibition) in experiment [7] was 12.8% (inactive); in experiment [8], 1.2% (inactive).

Take `CCOC(=O)c1cc(=O)c2c(OCC(COc3cccc4oc(C(=O)OCC)cc(=O)c34)OC(=O)[C@@H](N)CCCCN)cccc2o1`: the nuclear beta-catenin stimulation in experiment [1] (at 10 µM) was 0.5% (inactive); in experiment [1] (stimulation, at 2 µM), 1.2%. Moreover, in experiment [2], the insulin secretion stimulation is -1.2% (inactive). For the same compound, the viability decrease in experiment [3] is -30% (inactive). Also, the tube area decrease in experiment [4] was 4.5% (inactive). For the same compound, in experiment [5], the GLP1 secretion stimulation is 7.5% (inactive). Moreover, the inhibition of viability in experiment [6] was -25.1% (inactive). Further, the viability decrease (inhibition) is -75% (inactive) in experiment [7] and -11.5% (inactive) in experiment [8].

With `CCOC(=O)c1cccc(N)c1`, the nuclear beta-catenin stimulation is -0.3% (inactive) in experiment [1] (at 10 µM) and -1.1% in experiment [1] (stimulation, at 2 µM). Moreover, the insulin secretion stimulation in experiment [2] is 1.3% (inactive). Moreover, in experiment [3], the viability decrease was 4.6% (inactive). Moreover, the tube area decrease in experiment [4] is -29.7% (inactive). Besides, the GLP1 secretion stimulation in experiment [5] is -4.7% (inactive). Besides, the inhibition of viability in experiment [6] was -7.9% (inactive). The viability decrease (inhibition) in experiment [7] is 35.4% (inactive); in experiment [8] it was 4.45% (inactive).

Consider `c1ccc(-n2cnnn2)cc1`, for which the nuclear beta-catenin stimulation in experiment [1] (at 10 µM) is 0.3% (inactive); in experiment [1] (stimulation, at 2 µM) it was 0.9%. Besides, the insulin secretion stimulation in experiment [2] was 1.9% (inactive). The viability decrease in experiment [3] was -7.2% (inactive). The tube area decrease in experiment [4] is 23.2% (inactive). In addition, in experiment [5], the GLP1 secretion stimulation is -5% (inactive). Further, in experiment [6], the inhibition of viability was 1.7% (inactive). The viability decrease (inhibition) was 10.4% (inactive) in experiment [7] and 1.4% (inactive) in experiment [8].
